Measured values published in PubChem BioAssay (NCI).
“And” between values parts separate entries of the source, which are not always exact repeats. Equal values may be shown once. This is part of a sample that, as a whole, favours compounds with a hit. Of some 83,000 tested, about 20% had one in any assay.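 Cells were grown in 96-well plates and exposed to the test compound at a single concentration for 48 hours; results are reported as percent growth, with values below 10 considered active.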 The source made the active and inactive calls.

These molecules were tested on MDA-MB-468 breast (assay: NCI-60 one-dose screen, 48 h (100 = growth as untreated, 0 = no growth, -100 = all killed)). Conditions: 10 µM unless noted.

| Structure (SMILES) | growth |
| --- | --- |
| COC(=O)[C@]12CC[C@@H](C)[C@H](C)[C@@H]1C1=CC[C@@H]3[C@@]4(C)C[C@@H](OC(=O)/C=C/c5ccccc5)[C@H](O)[C@@](C)(CO)[C@@H]4[C@H](O)C[C@@]3(C)[C@]1(C)CC2 | -19.2% (active) |
| O=C(Nc1ccccc1Cl)Oc1ccc(-c2ccccc2)cc1 | 115% (inactive) |
| Cc1cc(Cl)nc(N(CCCNc2ccnc3cc(Cl)ccc23)Cc2cccs2)n1 | -30.1% (active) |
| O=C1CC(c2ccc(O)c(O)c2)Oc2cc(O)c([C@@H]3O[C@H](CO)[C@@H](O)[C@H](O)[C@H]3O)c(O)c21 (some centres not stated) | 106% (inactive) |
| CC(NC(=O)Oc1cccc2ccccc12)c1ccccc1 (configuration not stated) | 107% (inactive) |
| Nc1ccc(N2CCOCC2)cc1 | 96.9% (inactive) |
| C=C(C)[C@@H]1CC[C@]2(C(=O)N3CCOCC3)CC[C@]3(C)[C@H](CC[C@@H]4[C@@]5(C)C/C(=C/c6ccncc6)C(=O)C(C)(C)[C@@H]5CC[C@]43C)[C@@H]12 | 21.4% (inactive) |
| CCCCC(=O)Nc1ncc(Cc2ccc(Cl)cc2)s1 | 26.2% (inactive) |
| Oc1c(Cl)cc(Cl)cc1Sc1cc(Cl)cc(Cl)c1O | 84% (inactive) and -2.78% (active) and 67.9% (inactive) |
| CCCCCCC(C)(O)c1ccccc1 (configuration not stated) | 117% (inactive) |
| COc1ccc(-c2nc(Nc3ccc(-c4nc5ccccc5[nH]4)cc3)nc(N3CCOCC3)n2)cc1 | -1.23% (active) |
| O=C(/C=C/c1c(Cl)nc2sccn12)c1ccc(F)c(F)c1 | 35.4% (inactive) |
